Results on 27 molecules are retold here after PubChem BioAssay (NCATS).

Inconclusive results are not listed. Calls of active or inactive are those of the source. Calls follow the shape of the dose curve; as a rule, active = well fitted cell-killing curve with a large enough effect; inconclusive = small, poorly fitted or top-dose-only effect, or effect the other way; inactive = no such curve, though single readings can be large or run the other way.
Potency is read from the fitted curve at half-maximal effect.

This assay can be described thus: Quantitative High-Throughput drug screen in 47 multiple myeloma cell lines against the NCATS MIPE library collection: UTMC2_PLB cell viability assay (AID 1919868). Also: nearly all actives have a fitted effect of over 55% in size.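 As to viability (% of DMSO control): 100% = DMSO-only wells and 0% = media-only wells without cells.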 Conditions: CellTiter-Glo ATP luminescence, 48 h; viability (% of DMSO control): at 45.8 µM (top of the series) unless noted. Summed up: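 Plated at 500 cells per well, myeloma lines received MIPE 4.0 compounds by pin tool. Following 48 h culture at 37 °C, CellTiter-Glo luminescence gave viability relative to DMSO and media-only controls.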
(In general: Cellular ATP, detected with luciferase, serves as a proxy for viable cell number.)
For `COc1ccc(-c2cc3c(C)nc(N)nc3n(C3CCC(OCCO)CC3)c2=O)cn1` (configuration not stated), the Potency is 52.6 nM (active).
Consider `Cc1ccc(NC(=O)C2(c3ccc4c(c3)OC(F)(F)O4)CC2)nc1-c1cccc(C(=O)O)c1`, for which the Potency was 83.3 nM (active).
The same measure, in the same setting: the same measure for `C#Cc1cccc(Nc2ncnc3cc(OC)c(OCCCCCCC(=O)NO)cc23)c1`: 18.7 nM (active).
Regarding `O=C(O)[C@H](Cc1c[nH]c2ccccc12)N1C(=O)c2ccccc2C1=O`, the viability (% of DMSO control) is 115% [at 92.2 µM] (active).
Regarding `O=C(O)c1ccc2cc(-c3ccc(O)c(C45CC6CC(CC(C6)C4)C5)c3)ccc2c1`, the Potency is 264 nM (active).
On the same count and under the same terms, next, `CC(NCc1ccc2c(c1)nc(NC(=O)c1ccc(-c3cn[nH]c3)s1)n2CC(C)(C)O)C(C)(C)C` (configuration not stated): 105 nM (active); `Cc1cc(N2CCOCC2)cc2[nH]c(-c3c(NC[C@@H](O)c4cccc(Cl)c4)cc[nH]c3=O)nc12`: 66.2 nM (active).
On the same count and under the same terms, next, `Nc1cc(C(F)(F)F)c(-c2cc(N3CCOCC3)nc(N3CCOCC3)n2)cn1`: 264 nM (active); `Nc1ncnc2c1c(-c1cnc3[nH]ccc3c1)nn2C1CCCC1`: 526 nM (active).
Same read-out and setting: the same measure for `CCN(CC)CCCCNc1ncc2cc(-c3cc(OC)cc(OC)c3)c(NC(=O)NC(C)(C)C)nc2n1`: 16600 nM (active).
Take `CCOc1ccccc1OCCNC(C)Cc1ccc(OC)c(S(N)(=O)=O)c1` (configuration not stated): the Potency result is “inactive”.
Still for that read-out and setting: the same measure for `C[C@@]12O[C@@H](C[C@]1(O)CO)n1c3ccccc3c3c4c(c5c6ccccc6n2c5c31)CNC4=O`: 118 nM (active).
Take `CN(C)CC=CC(=O)Nc1cc2c(Nc3ccc(F)c(Cl)c3)ncnc2cc1O[C@H]1CCOC1`: the Potency was 5260 nM (active).
Still for that read-out and setting: next, `COc1cc2c(NC3CCN(C(C)C)CC3)nc(C3CCCCC3)nc2cc1OCCCN1CCCC1`: 13200 nM (active); `O=C(Nc1cc(C(F)(F)F)cc(C(F)(F)F)c1)c1cc(Cl)ccc1O`: 743 nM (active).
As to `CCCCc1nc2cc(C=CC(=O)NO)ccc2n1CCN(CC)CC`, the Potency was 264 nM (active).
Still for that read-out and setting: the same measure for `Cn1cc(-c2[nH]c3cc(NC(=O)[C@H](N)C4CCCCC4)cc4c3c2C=NNC4=O)cn1`: 74.3 nM (active); for `O=C(C=Cc1cccc(S(=O)(=O)Nc2ccccc2)c1)NO`: 1080 nM (active); for `CC(=O)OCC(=O)[C@@]1(O)[C@H](C)C[C@H]2[C@@H]3C=C(C)C4=Cc5c(cnn5-c5ccccc5)C[C@]4(C)[C@@H]3[C@@H](O)C[C@@]21C`: 11800 nM (active).
On the same count and under the same terms, next, `CC1(C)CCC(c2ccc(Cl)cc2)=C(CN2CCN(c3ccc(C(=O)NS(=O)(=O)c4ccc(N[C@H](CCN5CCOCC5)CSc5ccccc5)c(S(=O)(=O)C(F)(F)F)c4)cc3)CC2)C1`: 93.5 nM (active); `CCn1cc(-c2ccnc3[nH]c(-c4cccc(CN(C)C)c4)cc23)c(-c2ccc(NC(=O)N(C)C)cc2)n1`: 743 nM (active).
The same measure, in the same setting: the same measure for `O=C(c1ccc(Nc2nccc(-c3cc4ccccc4s3)n2)cc1)N1CCC(N2CCCC2)CC1`: 6620 nM (active); for `CNC(=O)c1ccc(N2C(=S)N(c3cnc(C#N)c(C(F)(F)F)c3)C(=O)C23CCC3)cc1F`: 3320 nM (active); for `COc1ccc(-n2nc(C(N)=O)c3c2C(=O)N(c2ccc(N4CCCCC4=O)cc2)CC3)cc1`: “inactive”.
As to `c1nc2nc(Nc3ccc(N4CCOCC4)cc3)nc(NC3CCCCC3)c2[nH]1`, the Potency was 2640 nM (active).
The same measure, in the same setting: the same measure for `COc1cc(OC2CCN(C)CC2)ccc1Nc1ncc2c(n1)n(C1CCCC1)c(=O)n2C`: 7430 nM (active).
On to `Nc1ncnc2c1c(-c1cccc(OCc3ccccc3)c1)cn2C1CC(CN2CCCC2)C1` (configuration not stated), for which the Potency is 66.2 nM (active).
